“And” between values parts separate entries of the source, which are not always exact repeats. Identical values can stand only once.
Tests used:
[1] = target: Ribosomal protein S6 kinase alpha-6 (Homo sapiens) (UniProt Q9UK32); settings: at 1 µM;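 further: each value is a mean inhibition of RSK4 from a GSK PKIS panel screen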
[2] = target: T1, Serine/threonine-protein kinase Sgk1 (Homo sapiens) (UniProt O00141); settings: at 0.1 µM
T1 sequence (whole entry): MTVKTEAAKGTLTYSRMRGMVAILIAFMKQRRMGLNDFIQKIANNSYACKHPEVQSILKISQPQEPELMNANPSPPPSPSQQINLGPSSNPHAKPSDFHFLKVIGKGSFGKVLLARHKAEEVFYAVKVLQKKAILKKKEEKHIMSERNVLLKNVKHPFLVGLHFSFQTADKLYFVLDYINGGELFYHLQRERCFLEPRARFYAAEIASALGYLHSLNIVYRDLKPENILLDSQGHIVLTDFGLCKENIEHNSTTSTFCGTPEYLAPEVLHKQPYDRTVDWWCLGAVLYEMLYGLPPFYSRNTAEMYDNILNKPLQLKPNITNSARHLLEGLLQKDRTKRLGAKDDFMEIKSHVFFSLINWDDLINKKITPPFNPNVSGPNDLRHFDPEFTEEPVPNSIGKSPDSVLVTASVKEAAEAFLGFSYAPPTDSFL

[3] = target: T1, Serine/threonine-protein kinase Sgk1 (Homo sapiens); settings: at 1 µM
[4] = target: T2, Serine/threonine-protein kinase Sgk2 (Homo sapiens) (UniProt Q9HBY8); settings: at 0.1 µM
T2 sequence (whole entry): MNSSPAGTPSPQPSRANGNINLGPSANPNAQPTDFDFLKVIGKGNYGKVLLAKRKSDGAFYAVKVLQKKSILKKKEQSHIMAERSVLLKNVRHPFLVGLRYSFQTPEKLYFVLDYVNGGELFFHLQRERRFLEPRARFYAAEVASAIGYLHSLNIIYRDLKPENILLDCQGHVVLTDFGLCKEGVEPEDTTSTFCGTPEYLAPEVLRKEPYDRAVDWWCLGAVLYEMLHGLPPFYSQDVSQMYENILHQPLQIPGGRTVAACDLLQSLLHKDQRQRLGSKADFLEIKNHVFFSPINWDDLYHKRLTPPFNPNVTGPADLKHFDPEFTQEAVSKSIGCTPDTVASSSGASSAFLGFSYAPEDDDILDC

[5] = target: T2, Serine/threonine-protein kinase Sgk2 (Homo sapiens); settings: at 1 µM
[6] = target: T3, Serine/threonine-protein kinase Sgk3 (Homo sapiens) (UniProt Q96BR1); settings: at 0.1 µM
T3 sequence (whole entry): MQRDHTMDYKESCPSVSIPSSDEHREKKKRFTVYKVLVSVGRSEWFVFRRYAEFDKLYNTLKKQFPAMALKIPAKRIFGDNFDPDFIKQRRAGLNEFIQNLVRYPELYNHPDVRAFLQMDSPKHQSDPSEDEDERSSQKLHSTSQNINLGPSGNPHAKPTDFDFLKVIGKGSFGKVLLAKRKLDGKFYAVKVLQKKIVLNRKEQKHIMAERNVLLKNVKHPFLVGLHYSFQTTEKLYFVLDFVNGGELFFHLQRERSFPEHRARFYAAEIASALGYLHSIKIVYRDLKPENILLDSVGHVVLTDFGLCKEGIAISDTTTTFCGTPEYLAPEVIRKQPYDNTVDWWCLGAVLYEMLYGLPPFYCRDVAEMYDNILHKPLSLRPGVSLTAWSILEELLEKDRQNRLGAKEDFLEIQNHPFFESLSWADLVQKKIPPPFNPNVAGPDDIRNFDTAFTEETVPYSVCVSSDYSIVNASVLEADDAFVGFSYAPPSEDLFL

[7] = target: T3, Serine/threonine-protein kinase Sgk3 (Homo sapiens); settings: at 1 µM
[8] = target: 5'-AMP-activated protein kinase catalytic subunit alpha-1 (Homo sapiens) (UniProt Q13131); settings: at 0.1 µM
[9] = target: 5'-AMP-activated protein kinase catalytic subunit alpha-1 (Homo sapiens) (UniProt Q13131); settings: at 1 µM
[10] = target: 5'-AMP-activated protein kinase catalytic subunit alpha-2 (Homo sapiens) (UniProt P54646); settings: at 0.1 µM
[11] = target: 5'-AMP-activated protein kinase catalytic subunit alpha-2 (Homo sapiens) (UniProt P54646); settings: at 1 µM
[12] = target: T4, NUAK family SNF1-like kinase 1 (Homo sapiens) (UniProt O60285); settings: at 0.1 µM
T4 sequence (whole entry): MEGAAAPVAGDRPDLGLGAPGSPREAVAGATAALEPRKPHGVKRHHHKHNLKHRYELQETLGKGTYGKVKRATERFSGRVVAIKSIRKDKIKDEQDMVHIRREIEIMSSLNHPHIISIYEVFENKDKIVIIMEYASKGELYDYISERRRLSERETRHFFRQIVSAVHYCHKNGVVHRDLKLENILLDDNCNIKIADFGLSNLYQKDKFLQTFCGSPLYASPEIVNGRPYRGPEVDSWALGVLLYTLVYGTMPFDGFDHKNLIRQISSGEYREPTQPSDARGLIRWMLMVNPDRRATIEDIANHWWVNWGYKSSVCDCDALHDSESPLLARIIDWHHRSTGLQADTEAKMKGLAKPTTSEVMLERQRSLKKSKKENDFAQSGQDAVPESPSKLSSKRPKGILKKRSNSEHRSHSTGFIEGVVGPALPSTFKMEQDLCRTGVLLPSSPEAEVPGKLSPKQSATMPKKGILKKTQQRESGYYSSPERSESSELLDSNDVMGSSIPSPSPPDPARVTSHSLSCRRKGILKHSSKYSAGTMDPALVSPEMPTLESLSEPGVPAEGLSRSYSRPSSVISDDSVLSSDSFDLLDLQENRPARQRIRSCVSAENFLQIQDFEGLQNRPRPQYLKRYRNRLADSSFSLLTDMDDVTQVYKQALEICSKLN

[13] = target: T4, NUAK family SNF1-like kinase 1 (Homo sapiens); settings: at 1 µM
[14] = target: T5, Serine/threonine-protein kinase BRSK1 (Homo sapiens) (UniProt Q8TDC3); settings: at 0.1 µM
T5 sequence (whole entry): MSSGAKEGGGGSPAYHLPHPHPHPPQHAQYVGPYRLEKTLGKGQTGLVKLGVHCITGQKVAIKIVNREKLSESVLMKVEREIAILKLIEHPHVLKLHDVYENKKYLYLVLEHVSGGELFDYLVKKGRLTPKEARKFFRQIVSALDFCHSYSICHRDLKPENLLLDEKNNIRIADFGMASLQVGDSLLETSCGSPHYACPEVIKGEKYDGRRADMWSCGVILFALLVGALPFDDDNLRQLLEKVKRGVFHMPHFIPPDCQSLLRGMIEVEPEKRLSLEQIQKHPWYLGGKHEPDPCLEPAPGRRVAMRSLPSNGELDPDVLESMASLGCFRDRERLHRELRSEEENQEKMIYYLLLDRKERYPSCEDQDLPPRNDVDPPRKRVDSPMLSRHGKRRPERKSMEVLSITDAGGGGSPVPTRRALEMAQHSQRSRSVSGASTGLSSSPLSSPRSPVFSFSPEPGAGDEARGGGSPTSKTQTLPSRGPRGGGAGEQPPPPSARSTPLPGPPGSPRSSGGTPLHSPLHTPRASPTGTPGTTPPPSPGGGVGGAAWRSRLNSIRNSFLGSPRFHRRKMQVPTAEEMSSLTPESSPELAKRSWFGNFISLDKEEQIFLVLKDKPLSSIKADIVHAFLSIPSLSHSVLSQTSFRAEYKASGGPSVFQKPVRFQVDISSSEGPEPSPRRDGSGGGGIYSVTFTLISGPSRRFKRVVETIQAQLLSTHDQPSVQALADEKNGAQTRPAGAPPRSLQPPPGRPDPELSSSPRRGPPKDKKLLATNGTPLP

[15] = target: T5, Serine/threonine-protein kinase BRSK1 (Homo sapiens); settings: at 1 µM
[16] = target: T6, Serine/threonine-protein kinase BRSK2 (Homo sapiens) (UniProt Q8IWQ3); settings: at 0.1 µM
T6 sequence (whole entry): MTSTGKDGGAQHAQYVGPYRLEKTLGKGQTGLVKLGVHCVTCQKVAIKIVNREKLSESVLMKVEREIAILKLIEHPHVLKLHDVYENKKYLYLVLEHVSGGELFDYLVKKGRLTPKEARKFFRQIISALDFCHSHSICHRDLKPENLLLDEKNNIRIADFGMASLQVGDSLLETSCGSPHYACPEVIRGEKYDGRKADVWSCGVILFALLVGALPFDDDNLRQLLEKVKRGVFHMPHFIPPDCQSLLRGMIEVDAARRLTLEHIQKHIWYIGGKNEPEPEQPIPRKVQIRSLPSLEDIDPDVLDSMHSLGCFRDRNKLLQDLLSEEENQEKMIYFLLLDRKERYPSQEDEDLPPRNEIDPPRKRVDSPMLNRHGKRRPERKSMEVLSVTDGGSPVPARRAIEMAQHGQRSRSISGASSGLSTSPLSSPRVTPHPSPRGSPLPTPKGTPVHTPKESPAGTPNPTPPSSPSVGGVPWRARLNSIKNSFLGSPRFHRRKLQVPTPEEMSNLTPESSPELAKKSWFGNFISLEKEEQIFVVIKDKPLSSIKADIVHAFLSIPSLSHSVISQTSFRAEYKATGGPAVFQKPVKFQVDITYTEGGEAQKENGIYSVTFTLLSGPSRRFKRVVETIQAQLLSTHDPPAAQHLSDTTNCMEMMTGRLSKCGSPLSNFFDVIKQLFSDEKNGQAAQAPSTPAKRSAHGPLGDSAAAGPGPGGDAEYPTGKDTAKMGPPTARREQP

[17] = target: T6, Serine/threonine-protein kinase BRSK2 (Homo sapiens); settings: at 1 µM
[18] = target: Calcium/calmodulin-dependent protein kinase type 1D (Homo sapiens) (UniProt Q8IU85); settings: at 0.1 µM
[19] = target: Calcium/calmodulin-dependent protein kinase type 1D (Homo sapiens) (UniProt Q8IU85); settings: at 1 µM
[20] = target: Calcium/calmodulin-dependent protein kinase type II subunit alpha (Homo sapiens) (UniProt Q9UQM7); settings: at 0.1 µM;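 further: reported values are averages (mean inhibition of CAMK2A)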
Sequence of Calcium/calmodulin-dependent protein kinase type II subunit alpha (Homo sapiens) (Q9UQM7 whole entry): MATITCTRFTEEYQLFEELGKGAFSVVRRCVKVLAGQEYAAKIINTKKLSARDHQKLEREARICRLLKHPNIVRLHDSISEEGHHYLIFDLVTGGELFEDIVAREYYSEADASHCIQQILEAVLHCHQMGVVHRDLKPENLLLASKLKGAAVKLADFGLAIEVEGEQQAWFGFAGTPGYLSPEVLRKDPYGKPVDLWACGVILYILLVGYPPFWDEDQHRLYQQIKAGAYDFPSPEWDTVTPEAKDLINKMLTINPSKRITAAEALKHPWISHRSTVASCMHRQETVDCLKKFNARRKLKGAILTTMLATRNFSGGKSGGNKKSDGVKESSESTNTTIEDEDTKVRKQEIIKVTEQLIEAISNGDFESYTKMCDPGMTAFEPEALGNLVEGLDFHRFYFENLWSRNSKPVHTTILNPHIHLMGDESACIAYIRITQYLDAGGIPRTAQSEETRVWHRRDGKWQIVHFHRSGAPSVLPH

Sequence of Ribosomal protein S6 kinase alpha-6 (Homo sapiens) (Q9UK32 whole entry): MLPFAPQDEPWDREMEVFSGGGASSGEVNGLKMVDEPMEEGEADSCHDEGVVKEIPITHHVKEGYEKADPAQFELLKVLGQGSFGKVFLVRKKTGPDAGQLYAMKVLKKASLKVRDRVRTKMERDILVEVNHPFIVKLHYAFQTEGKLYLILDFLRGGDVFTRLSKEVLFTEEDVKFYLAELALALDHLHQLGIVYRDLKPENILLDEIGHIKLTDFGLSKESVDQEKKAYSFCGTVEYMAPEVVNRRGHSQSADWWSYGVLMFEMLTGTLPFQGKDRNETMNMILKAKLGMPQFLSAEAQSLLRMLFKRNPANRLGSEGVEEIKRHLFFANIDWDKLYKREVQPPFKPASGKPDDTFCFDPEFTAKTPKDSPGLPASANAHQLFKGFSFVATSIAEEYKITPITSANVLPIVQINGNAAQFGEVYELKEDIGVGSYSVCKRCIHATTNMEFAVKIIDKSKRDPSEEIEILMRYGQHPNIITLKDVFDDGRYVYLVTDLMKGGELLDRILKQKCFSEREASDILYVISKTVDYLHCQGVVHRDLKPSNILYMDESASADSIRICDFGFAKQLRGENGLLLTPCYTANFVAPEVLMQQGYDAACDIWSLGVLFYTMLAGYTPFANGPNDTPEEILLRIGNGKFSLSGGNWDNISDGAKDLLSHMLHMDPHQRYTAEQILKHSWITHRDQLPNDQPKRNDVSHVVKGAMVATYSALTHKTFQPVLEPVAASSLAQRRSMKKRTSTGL
Sequence of 5'-AMP-activated protein kinase catalytic subunit alpha-1 (Homo sapiens) (Q13131 whole entry, looked up): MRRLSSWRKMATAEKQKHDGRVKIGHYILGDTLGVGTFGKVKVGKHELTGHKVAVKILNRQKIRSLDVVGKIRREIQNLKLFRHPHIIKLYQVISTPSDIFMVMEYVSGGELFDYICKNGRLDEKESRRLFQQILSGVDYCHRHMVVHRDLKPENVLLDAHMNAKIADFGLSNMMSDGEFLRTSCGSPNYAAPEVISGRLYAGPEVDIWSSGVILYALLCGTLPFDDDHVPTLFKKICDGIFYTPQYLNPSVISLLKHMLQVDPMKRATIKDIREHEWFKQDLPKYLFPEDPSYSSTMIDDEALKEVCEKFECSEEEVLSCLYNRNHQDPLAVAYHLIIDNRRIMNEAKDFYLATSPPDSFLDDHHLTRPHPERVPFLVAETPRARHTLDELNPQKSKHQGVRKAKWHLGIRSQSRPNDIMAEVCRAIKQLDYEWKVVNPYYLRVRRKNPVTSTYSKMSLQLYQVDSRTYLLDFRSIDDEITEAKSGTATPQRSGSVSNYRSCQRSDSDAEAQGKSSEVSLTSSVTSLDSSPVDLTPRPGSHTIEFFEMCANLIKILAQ
Sequence of Calcium/calmodulin-dependent protein kinase type 1D (Homo sapiens) (Q8IU85 whole entry, looked up): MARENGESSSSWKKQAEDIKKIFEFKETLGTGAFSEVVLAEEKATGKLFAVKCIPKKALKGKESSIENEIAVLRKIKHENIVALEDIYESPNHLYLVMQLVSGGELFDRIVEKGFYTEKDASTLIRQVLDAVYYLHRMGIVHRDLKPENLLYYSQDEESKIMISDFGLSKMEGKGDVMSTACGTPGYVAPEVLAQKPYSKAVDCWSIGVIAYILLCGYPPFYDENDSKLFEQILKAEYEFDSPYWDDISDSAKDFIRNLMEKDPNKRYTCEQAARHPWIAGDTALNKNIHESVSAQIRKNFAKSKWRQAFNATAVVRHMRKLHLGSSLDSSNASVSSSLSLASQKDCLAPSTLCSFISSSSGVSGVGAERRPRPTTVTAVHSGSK
Sequence of 5'-AMP-activated protein kinase catalytic subunit alpha-2 (Homo sapiens) (P54646 whole entry, looked up): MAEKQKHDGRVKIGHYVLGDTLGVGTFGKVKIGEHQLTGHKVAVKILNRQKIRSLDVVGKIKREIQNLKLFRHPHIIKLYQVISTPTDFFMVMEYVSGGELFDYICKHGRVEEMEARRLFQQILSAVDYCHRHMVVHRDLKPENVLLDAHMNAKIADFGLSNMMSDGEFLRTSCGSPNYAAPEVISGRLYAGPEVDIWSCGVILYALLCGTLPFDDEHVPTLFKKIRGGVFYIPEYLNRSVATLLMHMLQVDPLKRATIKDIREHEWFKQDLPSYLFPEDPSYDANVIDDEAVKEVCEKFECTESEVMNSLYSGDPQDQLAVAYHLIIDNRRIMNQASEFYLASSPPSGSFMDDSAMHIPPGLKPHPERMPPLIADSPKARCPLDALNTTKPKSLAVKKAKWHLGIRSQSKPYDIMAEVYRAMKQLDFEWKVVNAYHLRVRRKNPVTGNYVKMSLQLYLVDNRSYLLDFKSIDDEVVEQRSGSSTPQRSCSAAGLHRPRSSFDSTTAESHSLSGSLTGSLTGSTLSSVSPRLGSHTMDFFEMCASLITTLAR

Row | Compound | inhibition [1] | inhibition [2] | inhibition [3] | inhibition [4] | inhibition [5] | inhibition [6] | inhibition [7] | inhibition [8] | inhibition [9] | inhibition [10] | inhibition [11] | inhibition [12] | inhibition [13] | inhibition [14] | inhibition [15] | inhibition [16] | inhibition [17] | inhibition [18] | inhibition [19] | inhibition [20]
1 | CC1(C)CC(n2cnc(-c3ccc(F)cc3)c2-c2ccnc(N)n2)CC(C)(C)N1 | 0.95% | 1.68% | 5.28% | -3.17% | -3.03% | 1.34% | 1.32% | 0.3% | 1.1% | 3.69% | 0.53% | 0.87% | 1.37% | 1.5% | 4.7% | 1.41% | 5.87% | -0.53% | 2.41% | -2.87%
2 | Nc1nonc1-c1nc2cnccc2n1C1CC1 | 39.3% and 40.7% | 2.58% and 2.55% | 12.5% and 16.1% | 8.13% and 8.47% | 50.4% and 54.2% | 20% and 22.1% | 61.8% and 65.5% | 5.9% and 3.15% | 14.3% and 11.5% | 1.84% and 3.94% | 7.08% and 5.85% | 5% and 1.55% | 13.1% and 10.2% | 5.76% and 4.57% | 21.7% and 18.1% | 8.42% and 4.02% | 27.9% and 27.1% | 0.19% and 0.41% | 1.1% and 0.69% | 4.16% and 0.57%
3 | Cc1ccc(-c2cc3c(NC(=O)C4CC4)ncnc3o2)cc1 | 2.4% | 2.2% | 3% | 5.33% | 8.63% | 3.61% | 4.02% | 3.13% | 5.1% | 2.34% | 5.09% | 2.09% | 6.68% | 2.59% | 4.69% | 2.82% | 4.69% | 0.92% | 1.61% | 4.04%
4 | CCn1c(-c2nonc2N)nc2cncc(C(=O)NCCNC)c21 | 37.3% | 3.75% | 18.1% | 2.29% | 17.7% | 21.3% | 66.2% | 3.01% | 8.23% | 2.58% | 4.46% | -0.78% | 2.03% | 0.66% | 6.23% | 2.51% | 9.29% | -0.23% | 0.83% | 2.44%
5 | COc1cc2c(cc1Nc1nc(Nc3cccc(F)c3C(N)=O)c3cc[nH]c3n1)N(C(=O)CN1CCN(C(C)C)CC1)CC2 | 11.7% | -0.48% | 1.29% | 1.96% | 0.58% | 0.73% | 0.46% | 1.45% | 3.93% | 5.43% | 3.18% | 1.37% | 5.31% | 2.82% | -1.3% | -0.84% | -0.2% | 1.29% | 7.02% | 2.3%
6 | Cn1c(-c2nonc2N)nc2cnccc21 | 5.91% | 3.35% | 6.24% | 5.57% | 10.7% | 2.77% | 13.6% | 3.36% | 3.2% | 0.94% | 4.41% | 0.78% | 4.88% | 2.34% | 5.84% | 3.19% | 6.4% | 0.12% | 0.97% | 3.13%

— ChEMBL document CHEMBL1961873, “Compounds: GSK PKIS; Assays: Nanosyn kinase panel” (2012)
